Tat export inh = blocks Tat-dependent protein export in E. coli; inhibition, % at 10 µM; E. coli MC4100 TorA-mCherry Tat export, fluorescence; AID 488895; hit rate 0.036% among 340,000;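 active means mean replicate inhibition at least 50% and at least half of replicates individually reaching 50%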;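 further: exported cargo escapes ClpAP degradation while cytoplasmic cargo is degraded and loses fluorescence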
E coli growth-1 = counter-screen for AddAB inhibitors: E. coli growth inhibition; E. coli V3065 growth, OD600 absorbance, 18 h; inhibition, % at 11.9 µM; AID 449728; hit rate 0.27% among 330,000;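 active means inhibition above the campaign's mean inhibition across all tested compounds plus 3 SD, cut at about 9.9% in these data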;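 further: uninfected addAB+ strain grown without phage in ampicillin broth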
E coli growth-2 = E. coli growth inhibition; Escherichia coli growth, OD600, 23 h; hits give low values; AID 1053175; OD600 absorbance (test concentration not listed); hit rate 0.21% among 330,000;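 active means OD600 absorbance below the run mean of sample wells minus 3.6 SD, in any replicate, cut at about 0.56 in these data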
AddAB inh = less growth of phage-infected E. coli with AddAB | AID 435030 | inhibition, % at 11.9 µM | hit rate 0.29% among 330,000 | E. coli expressing H. pylori AddAB, absorbance growth; in the data active means inhibition above about 12%
phage Ecoli inh = E. coli growth loss with phage present; hit rate 0.26% among 360,000; growth absorbance; inhibition, % at 11.9 µM; in the data active means inhibition above about 11%
Hits are given with their value; - = inactive; . = no result shown. Hits are enriched below; roughly 0.51% of the tested compounds scored in any of these assays.

SMILES	Tat export inh	E coli growth-1	E coli growth-2	AddAB inh	phage Ecoli inh
CC[n+]1c(/C=C/c2ccc(N(C)C)cc2)ccc2ccccc21	-	-	0.469	-	-
CCN1C(=O)C(=CN2CC(C)CC(C)C2)SC1=S (centres undefined)	.	.	-	.	.
O=C(NN=C1CCSc2ccc(F)cc21)c1cccnc1	.	.	-	.	.
O=C(NC(=S)NNC(=O)c1cnccn1)c1ccc(Cl)cc1	-	-	-	-	-
S=C(NCCNCc1ccccc1)NC1CCCCC1	.	98	.	98	.
Cc1cc(C(=O)N/N=C/c2ccc(O)c(O)c2O)c(C)n1-c1ccccc1	-	.	.	.	20
COc1cccc(C=NNc2ncnc(Cl)c2N)c1O	.	.	0.175	.	.
Cc1ccc(C(=O)N/C(=C\c2ccc(-c3ccc(Br)cc3)o2)C(=O)NCCCN(C)C)cc1	-	-	0.499	-	-
CC(=NOc1nc(C)cc(C)n1)c1ccc(Br)cc1	.	.	-	.	.
COc1ccc(Br)cc1C=NNC(=O)CN1CCCCC1	.	.	-	.	.
O=C(N/N=C\c1ccc(F)cc1)c1ccc(F)cc1	-	-	.	-	-
Cc1sc2ncnc(N/N=C/c3cccc(O)c3)c2c1C	-	-	.	-	-
FC(F)(F)c1cccc(NC(=S)Nc2ccc(Cl)c(Cl)c2)c1	-	-	0.401	-	-
O=C(NC(=S)NNC(=O)c1cnccn1)c1ccc(F)cc1	-	-	0.41	-	-
CCn1cc(C(=O)N[C@@H](C)C(=O)OC)c(=O)c2cc3c(cc21)OCO3	-	-	0.0835	-	-
Fc1cccc(C2NN=C(c3ccccc3)S2)c1 (centres undefined)	-	-	-	-	-
NC(=O)CCC1NC(=O)C(CO)NC(=O)c2cc([N+](=O)[O-])cc(I)c2NCCCC(C(N)=O)NC(=O)C(Cc2ccc(O)cc2)NC1=O (centres undefined)	.	.	-	.	.
CC(C)CC(CC#N)N1CCN(Cc2ccccc2)CCC1=O (centres undefined)	.	.	-	.	.
Cc1nn(-c2ccccc2)c(Cl)c1C=NNC(=O)c1cnccn1	.	.	-	.	.
O=C(Nc1nnc(-c2ccccn2)o1)c1cccc(Cl)c1	-	-	-	-	-
CCN(CC)c1ccc(/C=C/c2ccc3ccc(OC)cc3[n+]2CC)cc1	-	12.4	0.502	-	-
CCn1cc(C(=O)NNC(=O)c2ccc(Cl)cc2)c(=O)c2ccc(C)nc21	-	-	0.38	-	.
COc1ccc(Br)cc1C1C2C=CCC[C@@]2(C)C(=O)N1Cc1ccccc1 (some centres undefined)	.	.	-	.	.
Clc1ccc2[nH]c3c(c2c1)CCc1cn[nH]c1-3	-	-	0.56	-	-
CC1(C)CC(=O)C=C(NCCN2CCN(C(=O)Nc3ccccc3)CC2)C1	52.3	-	-	-	-
SMILES	Tat export inh	E coli growth-1	E coli growth-2	AddAB inh	phage Ecoli inh
CC(C)N1CCc2c(sc(NC(=O)c3ccc(S(=O)(=O)N4CCc5ccccc54)cc3)c2C(N)=O)C1	61.6	-	-	-	.
S=C(NCC1CCCCC1)Nc1ccc(Oc2ccccc2)cc1	-	-	-	-	-
CCn1cc(C(=O)O)c(=O)c2cc3c(cc21)OCO3	.	96.5	.	97.0	.
COc1ccc(S(=O)(=O)N(C)CC2Oc3ccc(NC(=O)Nc4c(C)noc4C)cc3C(=O)N(C(C)CO)CC2C)cc1 (centres undefined)	.	.	-	.	.
O=C(Cn1cnc2ccccc2c1=O)Nc1ccc2c(c1)OCO2	-	-	-	-	-
O=C(Nc1cccc(Cl)c1)c1cc(N=Nc2ccc([N+](=O)[O-])cc2Cl)ccc1O	-	-	0.496	-	-
CCOc1ccc(NC(=O)COC(=O)CC2CCCCC2)cc1	-	-	-	-	12
O=C(NC1=NCCS1)c1ccc(N2CCCC2=O)cc1	-	-	0.53	-	-
CC1CN=C(Nc2ccccc2)N1CC1CCC1 (centres undefined)	.	.	-	.	.
Cc1cc(OCCCCn2ccnc2)cc(C)c1Cl	-	-	0.5	-	-
O=C(O)c1ccccc1C(=O)Nc1ccc(S(=O)(=O)Nc2nccs2)cc1	-	11	-	-	-
O=C(NC1CCC(=O)N(CCSc2ccc(Br)cc2)CC1)OCc1ccccc1 (centres undefined)	.	.	-	.	.
Cc1ccc(OCC(=O)NN=Cc2ccc(-c3cccc(C(=O)O)c3)o2)c(C)c1	.	.	-	.	.
CCN1CSC(=S)N(Cc2ccccc2)C1	-	-	-	-	-
O=c1c2cc(Br)ccc2nc(-c2ccc(Cl)cc2)n1O	-	-	-	-	-
O=C(CSc1ccc2nnc(-c3ccccn3)n2n1)Nc1ccc2c(c1)OCO2	-	78	-	97	-
COC(=O)c1c(NC(=S)NN2CCN(C)CC2)sc2c1CCC(C)C2 (centres undefined)	-	-	0.485	-	-
C=CCOC(=O)c1cn(CC)c2nc(C)ccc2c1=O	-	-	0.52	-	-
CO[C@@]1(NC(=O)C2SC(=C(C(N)=O)C(=O)O)S2)C(=O)N2C(C(=O)O)=C(CSc3nnnn3C)CSC21 (some centres undefined)	.	.	0.061	.	.
CCn1cc(C(=O)NCc2cccc(C(F)(F)F)c2)c(=O)c2ccc(C)nc21	-	-	0.46	-	-
CCn1cc(C(=O)O)c(=O)c2cc(Br)ccc21	-	-	0.557	-	-
N#Cc1ccc(NC(=O)NN2CCCCCC2)cc1	-	.	0.528	.	-
O=c1oc2cc(O)ccc2s1	-	10.0	.	-	-
C=CCNC(=S)NNC(=O)c1ccc(OCCC)cc1	-	-	-	-	-
NC(=S)N/N=C/c1c(O)ccc2ccccc12	-	-	.	-	-
SMILES	Tat export inh	E coli growth-1	E coli growth-2	AddAB inh	phage Ecoli inh
CCn1c(C)nc2cc(C(=O)N/N=C/c3ccc(O)c(O)c3O)ccc21	-	.	.	.	21.1
Cc1ccc(C(C)C)c(OCC(=O)NN=CC2CCCCC2)c1	.	.	-	.	.
CC1CCCCC1NC(=O)C1CCN(S(=O)(=O)c2ccc(-n3cnnn3)cc2)CC1 (centres undefined)	-	38	-	-	-
Cc1ccc(CN=c2c([N+](=O)[O-])nn(-c3ccc4c(c3)OCCO4)n2O)cc1	-	-	-	-	-
CC[n+]1ccc(/C=C/c2ccc(N(C)C)cc2)c2ccccc21	-	.	0.347	.	-
CCC1=C2CCC3C(=O)N(c4ccccc4)C(=O)C3C2[C@@]2(C)C(=NCc3ccccc3)OC(=O)N2C1=O (some centres undefined)	.	.	-	.	.
CC1CCN(C(=O)c2ccc(S(=O)(=O)N3CCCC3)cc2)CC1	55	-	-	-	-
COc1ccc(C(=O)NN=Cc2ccccc2OC(=O)c2ccccc2)cc1	.	.	-	.	.
CCCCCCCOC(=O)C[N+](C)(C)CCOC1CC2CCC1(C)C2(C)C (centres undefined)	-	.	0.316	.	-
COc1ccc(C2CC=C(C(=O)O)C(c3ccc(Cl)cc3)N2S(=O)(=O)c2ccccc2C)cc1 (centres undefined)	.	.	-	.	.
O=C1c2cc(Br)ccc2N(Cc2ccc(Br)cc2)S(=O)(=O)C1c1cc(Cl)c(Cl)cc1[N+](=O)[O-] (centres undefined)	-	12	.	-	.
CCN1CSC(=S)N(Cc2ccc(OC)cc2)C1	-	-	0.495	-	-
CCCCCCCN(c1ccccc1)[C@@H]1C[C@H]2CCCC(=O)N3CC[C@@H](C1)[C@@H]23	50.8	.	.	.	-

Source: PubChem BioAssay (several laboratories)
